# From PubChem BioAssay
# A selection: hits, their analogues and other compounds. The true share with any hit is near 1.9%.
# ZTA counter – counter-screen for EBNA-1 inhibitors: inhibitors of Epstein-Barr virus ZTA | ZTA-DNA binding, fluorescence polarization | inhibition, % at 11 µM | 320,000 compounds, 0.15% hits | AID 2234; in the data active = inhibition above about 33%
# aDG glyco up – alpha-DG glycosylation activation | 360,000 compounds, 0.22% hits | Pro5-aDG cells, alpha-DG glycosylation AlphaScreen (IIH6); 0% Pro5, 100% B10-LARGE cell signal | AID 624168 | activation, % at 10 µM;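 active = activation of at least 8% versus controls, or a plate z-score of at least 8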;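 note: Pro5 are CHO cells carrying HIG-tagged alpha-DG that lacks glycosylation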
# PG9 Ab binder – PG9 antibody binding by small molecule; TR-FRET gp120-PG9 antibody binding; inhibition, % at 6.7 µM; 360,000 compounds, 0.43% hits; AID 624416; in the data active = inhibition above about 8.5%
# NCF1 inh – inhibitors of human p47phox binding | P14598 | p47phox/p22phox peptide binding, fluorescence polarization, 2 h | inhibition, % at 24.7 µM | 220,000 compounds, 0.53% hits | AID 1274;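 active = inhibition above about 30%, limit read from the data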;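 note: 0% = p47phox with labelled peptide and 100% = labelled peptide alone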
# Rev-erbA mod – Rev-erb alpha (human) modulation; Rev-erbα–FITC-DNA binding, fluorescence polarization, 90 min; P20393; activity, % at 10 µM; 370,000 compounds, 0.79% hits;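 active = activity above about 14%, limit read from the data; passing the limit was not always enough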;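 note: 0% = DMSO wells with 35 nM protein and 100% = DMSO wells with 750 nM protein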
# Target sequence (P20393 whole entry, looked up): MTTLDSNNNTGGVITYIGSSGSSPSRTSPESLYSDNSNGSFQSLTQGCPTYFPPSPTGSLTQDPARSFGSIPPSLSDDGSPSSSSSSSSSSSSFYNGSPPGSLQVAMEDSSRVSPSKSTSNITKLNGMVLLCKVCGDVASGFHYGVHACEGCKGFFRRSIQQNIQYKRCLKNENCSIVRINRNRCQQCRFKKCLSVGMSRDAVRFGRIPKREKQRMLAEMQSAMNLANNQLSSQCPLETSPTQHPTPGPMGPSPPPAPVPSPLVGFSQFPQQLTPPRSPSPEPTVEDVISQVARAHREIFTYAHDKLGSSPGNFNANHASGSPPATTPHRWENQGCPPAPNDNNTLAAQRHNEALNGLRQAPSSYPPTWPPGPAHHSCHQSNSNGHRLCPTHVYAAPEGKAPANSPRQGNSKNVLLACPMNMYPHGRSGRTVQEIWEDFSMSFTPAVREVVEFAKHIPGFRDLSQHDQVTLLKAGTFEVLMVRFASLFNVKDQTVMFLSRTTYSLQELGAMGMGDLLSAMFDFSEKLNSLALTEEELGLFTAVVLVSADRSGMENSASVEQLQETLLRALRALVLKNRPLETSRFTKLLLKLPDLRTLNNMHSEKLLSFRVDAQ
# EBNA-1 inh – blocks EBNA-1 binding to DNA. EBNA-1 DNA binding, fluorescence polarization. inhibition, % at 14.8 µM. 300,000 compounds, 0.34% hits. AID 1950; in the data active = inhibition above about 28%
# Active calls of the source: *; nt = no result shown; + = active, no number.
SMILES,ZTA counter,aDG glyco up,PG9 Ab binder,NCF1 inh,Rev-erbA mod,EBNA-1 inh
CC(C)CN1C(=O)C[C@@]2(C(=O)N(C)c3ccc(NS(=O)(=O)C4CC4)cc32)C1c1ccccc1 (stereo not given in full),nt,nt,nt,nt,-0.7,nt
C=C(C)C1CC=C(C)/C(=N/NC(=O)c2ccc(NC(=O)c3cccc(C)c3)cc2)C1 (stereo not given),3.6,0.0,-0.9,36.8*,3.4,2.9
CN(Cc1cn(Cc2ccccc2)nn1)S(=O)(=O)c1ccccc1Br,nt,nt,nt,nt,-4.9,nt
COP(=O)(O)C(Cc1ccccc1)NC(=O)OCc1ccccc1 (stereo not given),nt,nt,nt,nt,-1.3,nt
Cc1ccc(CNC2CCC23CCC(c2ccccc2)CC3)o1 (stereo not given),nt,nt,nt,nt,-2.5,nt
CCCNC(=O)c1ccc(N2CCC3(CC2)CC(c2ccccc2)=NO3)c([N+](=O)[O-])c1,5.8,0.0,1.1,nt,0.8,-2.2
Cc1cc(-c2ccccc2)nc(N(C)NC(=O)c2c(F)cccc2F)c1S(C)(=O)=O,3.9,-0.3,0.2,115.3*,5.8,-10.0
COC(=O)C1CN(Cc2ccccc2)CCS(=O)(=O)N1Cc1cn(Cc2ccc(C)cc2)nn1 (stereo not given),nt,nt,nt,nt,7.8,nt
Cc1onc(-c2ccccc2)c1C(=O)Nc1ccon1,5.3,-0.2,-2.2,36.5*,1.9,-4.0
Cc1ccc(Cc2c(-c3ccc(F)cc3)nc3c(Cl)cc(C(F)(F)F)cn23)cc1,nt,-0.1,-1.6,nt,-1.7,nt
C=Cc1c(C)c2cc3[nH]c(cc4nc(cc5nc(cc1[nH]2)C(C)=C5CCC(=O)O)C(CCC(=O)O)=C4C)c(C)c3C=C,146.2*,73.0*,-55.3,nt,-13.4,95.7*
O=C(NC(=S)Nc1ccc(NC(=O)c2cccs2)cc1)c1cc2ccccc2o1,25.6,0.9,-1.1,-14.0,-10.0,68.6*
COc1ccc(CN(CCN2CCOCC2)C(=O)c2cc(F)ccc2F)cc1OC,nt,nt,nt,nt,-0.4,nt
COc1ccc2[nH]c3c(C)c4ccncc4c(C)c3c2c1,20.4,-0.2,-12.5,91.8*,-6.9,-27.0
CC(C)COc1cccc(C(=O)Nc2ccc(S(=O)(=O)N3CCOCC3)cc2)c1,7.3,0.6,-1.8,-17.8,-7.5,-5.5
CN(Cc1ccccc1)S(=O)(=O)c1cccc(C(=O)OCc2ccccc2)c1,nt,nt,nt,nt,-6.8,nt
Cc1ccc(/C(CSc2nccn2-c2ncc(C(F)(F)F)cc2Cl)=N\O)cc1,0.7,3.4,1.3,+,5.7,-1.8
Cc1ccc(CNC(=O)COC(=O)CCOc2ccc(C)cc2)cc1,-0.2,0.3,-3.4,nt,3.5,5.1
Nc1nnc(SCC(=O)c2ccc3ccccc3c2)s1,10.4,nt,-1.5,92.4*,-0.2,-6.8
Cc1nc(N2CCN(C(=O)COc3ccccc3C)CC2)c2c3c(sc2n1)CCCC3,nt,nt,nt,nt,-4.1,nt
N#Cc1nnn2c1nc(N)c1c(F)cccc12,-2.5,0.0,2.6,nt,4.3,-7.5
O=C(O)CCC1c2cc3c4cc2OC2Oc5cc6c(cc51)C(CCC(=O)O)c1cc5c7cc1OC(O6)c1cc6cc(c1)Oc1cc(cc(C(=O)O)c1)Oc1cc8cc(c1)C(Oc1cc(c(cc1C5CCC(=O)O)C3CCC(=O)O)OC(O4)c1cc(cc(c1)Oc1cc(cc(C(=O)O)c1)O8)Oc1cc(cc(C(=O)O)c1)Oc1cc(cc2c1)Oc1cc(cc(C(=O)O)c1)O6)O7 (stereo not given),105.5*,nt,nt,nt,nt,102.0*
Cc1cc(C)nc(NC(=O)CSc2nc3ccccc3o2)n1,-3.0,-0.1,-3.0,42.5*,7.4,2.5
COc1cccc(OC)c1NC(=O)OCCN1CCCC12CCC(c1ccccc1)CC2 (stereo not given),nt,nt,nt,nt,-8.1,nt
CCc1ccc(NC(=O)N(CCN2CCOCC2)Cc2ccc3c(c2)CCCN3CC)cc1,16.4,0.3,-4.6,43.0*,-1.7,6.5
SMILES,ZTA counter,aDG glyco up,PG9 Ab binder,NCF1 inh,Rev-erbA mod,EBNA-1 inh
CCOC(=O)C(=CNc1ccc(Oc2cccnc2)nc1)C(=O)OCC,1.4,0.2,-0.7,37.5*,-6.4,0.3
O=C(Nc1ccccc1C(=O)NC1CCCCC1)c1ccccc1,5.4,0.2,-2.0,nt,2.6,-1.8
COC(=O)c1sc(-c2ccc(C(C)(C)C)cc2)cc1NC(=O)CCC(=O)O,14.2,-0.1,4.0,33.0*,-5.1,-0.2
O=C(/C=C/c1ccccc1)Nc1nc(-c2ccncc2)cs1,7.4,-0.1,0.3,31.3*,-4.8,24.6
CCOc1cc(CCNC(=O)c2cc3sccc3n2CC)ccc1OC,nt,nt,nt,nt,4.7,nt
CCCCCOC(=O)CSc1nnc(-c2cc(OC)c(OC)c(OC)c2)o1,6.9,0.0,-1.5,31.1*,-5.1,6.1
C=C1CC[C@H](O)C/C1=C/C=C1\CCCC2(C)C1CCC2C(C)CCCC(C)C (stereo not given in full),nt,nt,nt,nt,6.0,nt
COc1ccc2cc3cc(C(=O)NCCCN4CCc5ccccc5C4)sc3nc2c1,-4.0,0.1,1.0,73.0*,-3.5,-2.5
CC1=NOC(=O)/C1=C/c1ccc(N(C)C)cc1,-3.9,nt,-13.8,180.7*,4.9,-0.5
NC(=S)n1[nH]c(-c2ccc([N+](=O)[O-])cc2)c(N=Nc2ccccc2[N+](=O)[O-])c1=O,nt,0.1,0.3,30.1*,-32.7,nt
CC(C)C(NC(=O)[C@H](Cc1ccccc1)NC(=O)OCc1ccccc1)P(=O)(O)OC(Cc1ccccc1)C(=O)O (stereo not given in full),nt,nt,nt,nt,-6.5,nt
CCOc1ccc2nc(NCCCNS(=O)(=O)c3ccc(C)cc3)c(C#N)cc2c1,12.4,1.1,nt,6.7,3.7,-3.0
COc1ccc(C2=C/C(=C\c3ccc(OC(C)=O)cc3)C(=O)O2)cc1,-12.1,-0.1,-0.5,-13.3,-4.2,0.6
CCOc1ccc(N/C=C/C(=O)c2ccccc2)c([N+](=O)[O-])c1,-0.7,-0.2,-2.2,30.8*,7.7,5.4
CC(NC(=O)Cn1cccc1C(=O)c1ccccc1)c1ccc2c(c1)OCCO2 (stereo not given),-7.4,0.0,-1.9,70.7*,2.7,2.4
Nc1nc2n(n1)C(c1ccco1)CC(c1ccccc1)N2 (stereo not given),9.7,-0.1,0.5,46.0*,4.6,-2.5
Nn1c(SCC(=O)Nc2cccc3ccccc23)nnc1-c1cc(-c2ccc(Cl)cc2)n[nH]1,nt,nt,nt,nt,6.1,nt
COc1ccc(S[C@]2(C(=O)N3CCCC3)CC(=O)N(C(=O)/C=C/c3ccccc3)[C@@H]2c2ccc(OC)cc2)cc1,nt,nt,nt,nt,4.7,nt
CCNC(=O)c1cc2c(=O)n3cccc(C)c3nc2n(Cc2ccc(C)cc2)c1=N,8.9,0.8,0.5,11.6,-0.5,-7.0
